Shown is part of a subset that was picked to be rich in hits.
VCAM1 TNFa pot = TNF alpha stimulated VCAM1 expression potentiation. HUVEC TNFa-stimulated VCAM-1 immunofluorescence, high-content imaging; scaled per plate to unstimulated/TNFa-only wells. activation, % at 2 µM. actives 0.19% (n = 93,000);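 active = activation above the screen mean plus 3 SD, with well images confirming the hit on visual review, cut at about 28% in these data, passing the limit was not always enough; inconclusive = activation above that limit but images do not confirm it; inactive = activation not above that limit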;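 also: signal is the number of cytoplasmic VCAM-1 stained grains per positive cell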
VCAM1 pot conf = enhancers of VCAM1 induction in HUVEC – imaging, triplicate retest, confirmation; shares compounds with VCAM1 TNFa pot; HUVEC TNFa-stimulated VCAM-1 immunofluorescence imaging; activation, % at 2 µM; 230 tested, under 10 active; AID 1034;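 active = activation above 30% in triplicate retests at 2 µM, then confirmed by visual review of the well images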;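 also: scaled per plate between unstimulated and TNFa-stimulated DMSO control wells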
The depositor's hits bear a star; ? = inconclusive.

SMILES | VCAM1 TNFa pot | others
Cn1c(=O)c2c(ncn2CC(=O)Nc2nc3ccc(F)cc3s2)n(C)c1=O | -2.1
Cn1c(Cn2nnc3ccccc32)nnc1SCC(=O)c1ccc(F)cc1 | -5.9
CCCCCC1CC(CC(C)C(=O)Nc2nncs2)C(=O)O1 (stereo not drawn) | 6.4
CCc1ccc(N/C(SCc2ccccc2C)=C(/C#N)C(=O)NCc2ccco2)cc1 | -4.2
NC(=O)c1c(NC(=O)Cc2cccs2)sc2c1CCC2 | -92.5
O=C(CN1CCOCC1)Nc1ccc(OCc2ccccc2)cc1 | 0.0
O=C(CSc1ccc2nnc(-c3ccccc3)n2n1)N1CCN(c2ccccc2)CC1 | -8.5
COc1ccc(NC(=O)C(=O)NCCN2CCN(C(=O)C(c3ccccc3)c3ccccc3)CC2)cc1 | -5.7
CC(C)(C)N1CC2(c3ccccc3)CN(C(C)(C)C)CC(c3ccccc3)(C1)C2=O | -2.1
Cc1nccn1CC(O)COc1ccccc1 (stereo not drawn) | 8.0
O=C(NC(C(=O)c1ccccc1)n1ccc(=O)[nH]c1=O)c1ccccc1 (stereo not drawn) | -27.2
O=C(NCC1COc2ccccc2O1)C1CCN(S(=O)(=O)c2cccc3nsnc23)CC1 (stereo not drawn) | 1.8
COc1ccc(-c2nc(C#N)c(NCCCN(C)C)o2)cc1OC | -96.6
CCCCC(CC)CNS(=O)(=O)c1ccc2c(c1)CCN2C(=O)CCC(=O)O (stereo not drawn) | -9.5
CCN(CC)c1ccc2c(c1)OC(N)=C(C#N)C2c1cccnc1 (stereo not drawn) | -39.1
CCOC(=O)C1CCCN(S(=O)(=O)c2ccc(F)c(C(=O)Nc3ccc(F)c(F)c3)c2)C1 (stereo not drawn) | -0.6
O=C(CSc1cccc2cccnc12)OCC(=O)c1ccccc1 | -9.0
CC(C)n1c(SC2CCOC2=O)nc2ccccc21 (stereo not drawn) | -9.5
CC(C)(CO)NC(=O)CCCOc1ccc(Cl)cc1Cl | -93.4
C=C(C)C1CC=C(C)/C(=N/NC(=O)COc2cccc3ccccc23)C1 (stereo not drawn) | 6.5
COc1ccc(C(=O)NCC(C)(C)SCc2c(C)cc(C)cc2C)cc1 | 3.9
COc1cccc(CNC(=O)c2ccc(S(=O)(=O)N3CCCC3)cc2)c1 | 79.5* | VCAM1 pot conf=-17.3
O=C(c1ccccc1)c1cc[n+]([O-])cc1 | 62.5* | VCAM1 pot conf=-11.3
COCCn1c(=S)[nH]c2ncccc2c1=O | ? | VCAM1 pot conf=-13.8
Cc1ccc(S(=O)(=O)NC(=O)Nc2cc(C)ccc2F)cc1 | 1.7
SMILES | VCAM1 TNFa pot | others
CCOC(=O)C1CCCN(c2ncnc3c2cnn3-c2ccc(Cl)cc2)C1 (stereo not drawn) | 39.7* | VCAM1 pot conf=-11.9
CN(C)c1cccc(NC(=O)Cc2ccc(F)cc2)c1 | -4.4
O=C(CCc1ccccc1)Nc1cc(C(F)(F)F)ccc1Cl | -6.6
CCOc1ccc2nc(SCC(=O)NC(=O)NCc3ccco3)[nH]c2c1 | -1.2
O=[N+]([O-])c1ccc(NCCNc2ccc(Cl)nn2)cc1 | 1.8
Cc1ccc(N(C(C)C(=O)Nc2ccc(S(=O)(=O)N3CCOCC3)cc2)S(C)(=O)=O)cc1C (stereo not drawn) | 28.6
CCOC(=O)COc1ccc(S(=O)(=O)NCCC2=CCCCC2)cc1 | 48.1* | VCAM1 pot conf=-6.4
CCn1c(=O)cc(OCC(=O)NCc2ccco2)c2ccccc21 | -72.3
CC(C)N1C(=O)C2C(C(=O)NCc3ccccc3)C3C=CC2(O3)C1C(=O)NC(C)(C)C (stereo not drawn) | 1.2
COC(=O)c1ccc(CNC(=O)CSc2nc3sc(C)c(C)c3c(=O)n2C)o1 | -25.9
Cc1ccc(C(C)C)c(OC(=O)/C=C/c2ccccc2)c1 | 5.6
Cc1ccc(N(CC(=O)NCc2ccc3c(c2)OCO3)S(C)(=O)=O)cc1 | 7.6
CCOC(=O)N1CCN(c2c(NCc3ccccn3)c(=O)c2=O)CC1 | -9.7
O=C(CN1C(=O)CSC1=O)NC1CCCCC1 | 42.4* | VCAM1 pot conf=-17.4
COc1ccc2oc(=O)c(C(C)=O)cc2c1 | 1.7
Cc1cc(NC(=O)COc2ncnc3sc(C)c(C)c23)no1 | 19.7
CCCN1CCN(S(=O)(=O)c2ccc(OC)c(Br)c2)CC1 | -0.4
O=C(CN1CCN(CC(=O)Nc2ccccc2Cl)CC1)Nc1ccc2c(c1)OCCO2 | -8.5
COc1ccc(CN2CCN(S(=O)(=O)c3ccccc3)CC2)c(OC)c1 | 5.9
Cc1ccccc1Cn1c(=O)n(CCC(=O)NCc2ccc3c(c2)OCO3)c(=O)c2ccccc21 | 0.9
Cc1ccccc1OCCNc1ccc(C(F)(F)F)cc1[N+](=O)[O-] | -3.6
CCOc1cc2[nH]c(=S)n(CCCC(=O)NCc3ccco3)c(=O)c2cc1OCC | -1.9
CCOC(=O)c1cccc(NC(=O)C(C)N2C(=O)c3ccccc3C2=O)c1 (stereo not drawn) | 36.2* | VCAM1 pot conf=-14.7
O=C(c1ccc(-c2ccccc2)cc1)N1CCN(c2ncccn2)CC1 | ? | VCAM1 pot conf=-4.3
CC1CCN(c2ccccc2NC(=S)NC(=O)c2ccco2)CC1 | -6.2
SMILES | VCAM1 TNFa pot | others
Cn1c(SCC(=O)Nc2ccccc2)nnc1-c1ccc(NC(=O)CCc2ccccc2)cc1 | 3.3
Cc1cc2n(n1)SC(Nc1cc(Cl)ccc1Cl)N2 (stereo not drawn) | -20.8
CCOC(=O)C1CCN(Cc2c(F)cccc2Cl)CC1 | 6.6
CCNCC(O)COCC(O)CNCC (stereo not drawn) | -62.1
CCOc1ccc2ccccc2c1/C=N/n1cncn1 | -88.5
CCN(C(=O)c1cccc(F)c1)c1ccccc1C | -8.6
Cc1ccc(C2/C(=C(/O)c3ccc(OC(C)C)cc3)C(=O)C(=O)N2CCN2CCOCC2)cc1 (stereo not drawn) | -4.6
NC(=O)c1c(NC(NC(=O)c2ccco2)(C(F)(F)F)C(F)(F)F)sc2c1CCCC2 | -16.6
CCOC(=O)c1nnn(CC(=O)N2N=C(c3ccccc3)CC2c2ccccc2)c1C(=O)OCC (stereo not drawn) | 16.6
COC1(OC)C(/C=C/c2ccc(C)cc2)C(C#N)(C#N)C1(OC)OC (stereo not drawn) | -5.0
CC1(C)Cc2ccccc2C(=NCCCCCC(=O)O)N1 | 33.0
COCCNC(=O)c1ccccc1NC(=O)c1ccccc1N(C)S(=O)(=O)c1ccccc1 | 31.6* | VCAM1 pot conf=-5.4
Cc1nccn1CC(O)COC1CCCCC1 (stereo not drawn) | ? | VCAM1 pot conf=-19.9
C=CCOn1c(=O)c(=O)n(OCc2ccccc2)c2ccccc21 | 95.5* | VCAM1 pot conf=-15.3
CCOc1cc(S(=O)(=O)NC2CCCCCC2)ccc1F | -0.7
CCOC(=O)c1nnn(CC(=O)N2N=C(c3cccc4ccccc34)CC2c2ccccc2)c1C(=O)OCC (stereo not drawn) | -34.5
Cc1ccc(S(=O)(=O)NCC(c2cccnc2)N(C)C)cc1 (stereo not drawn) | -4.8
Cc1ccc(OC(=O)CCC(=O)OCCCC(F)(F)C(F)(F)F)cc1 | ? | VCAM1 pot conf=-7.9
COc1ccc(Cc2nn3c(-c4ccccc4Br)nnc3s2)cc1 | 6.6
COc1ccc(S(=O)(=O)N2CCN(Cc3cccc(Cl)c3)CC2)cc1 | ? | VCAM1 pot conf=-16.8
O=C(NC12CC3CC(CC(C3)C1)C2)c1cncc(O)c1 | 1.5
CCN1CCN(S(=O)(=O)c2cc(OC)ccc2OC)CC1 | 63.6* | VCAM1 pot conf=-4.0
Cc1ccc(N2CC(C(=O)Nc3ccccc3C(=O)NC3CCCCC3)CC2=O)cc1C (stereo not drawn) | 19.3
CCOC(=O)N1CCN(C(=O)c2cc(S(=O)(=O)N3CCCC3)cn2C)CC1 | 4.1
COc1ccc(C)cc1NS(=O)(=O)c1ccc(NS(=O)(=O)c2ccc(NC(C)=O)cc2)cc1 | 1.5
CC(C)CNC(=S)NNC(=O)c1ccco1 | -37.7
c1ccc(-c2nnc3sc(-c4ccncc4)nn23)cc1 | -7.2
O=C(c1ccc2c(c1)[nH]c(=S)n1c3ccccc3nc21)N1CCN(c2ncccn2)CC1 | -1.0

Bioassay records deposited in PubChem BioAssay by Columbia University Molecular Screening Center.
